Measurements published in article PMC11062922 (Nature Chemical Biology, 2023).
Where two headings read alike, the source gives them in different places.

What was measured:
Parameters in all cases: species or system human, MV4-11 + K-562 + COLO205 + SK-N-BE2 + OVCAR-8
[1] = tested on: STK4; conditions: read-out: apparent Kd, compound concentrations: 100 nM and 1000 nM (sheet 'Samples'), n = 1
[2] = tested on: TAOK2; conditions: read-out: apparent Kd; compound concentrations: 100 nM and 1000 nM (sheet 'Samples'), CATDS: 3.64108611477112E-2; n = 1
[3] = tested on: PRKAA1; conditions: read-out: apparent Kd; compound concentrations:100 nM and 1000 nM (sheet 'Samples'); n = 1
[4] = tested on: PRKAA2; conditions: read-out: apparent Kd, n = 1
[5] = tested on: BRAF; conditions: read-out: apparent Kd, n = 1
[6] = tested on: ERN2; conditions: read-out: apparent Kd, n = 1
[7] = tested on: ERN1; conditions: read-out: apparent Kd, compound concentrations: 100 nM and 1000 nM (sheet 'Samples'), n = 1
[8] = tested on: MAP3K11; conditions: read-out: apparent Kd, n = 1
[9] = tested on: MYLK3; conditions: read-out: apparent Kd; compound concentrations:100 nM and 1000 nM (sheet 'Samples'); n = 1
[10] = tested on: CDK6; conditions: read-out: apparent Kd, n = 1
[11] = tested on: ICK; conditions: read-out: apparent Kd, n = 1
[12] = tested on: PIP4K2C; conditions: read-out: apparent Kd; compound concentrations:100 nM and 1000 nM (sheet 'Samples'); n = 1
[13] = tested on: PIK3C2A; conditions: read-out: apparent Kd, n = 1
[14] = tested on: SLK; conditions: read-out: apparent Kd; compound concentrations:100 nM and 1000 nM (sheet 'Samples'); n = 1
[15] = tested on: GRK6; conditions: read-out: apparent Kd; compound concentrations:100 nM and 1000 nM (sheet 'Samples'); n = 1
[16] = tested on: NNT; conditions: read-out: apparent Kd, n = 1
[17] = tested on: PRKAG2; conditions: read-out: apparent Kd, n = 1
[18] = tested on: VDAC3; conditions: read-out: apparent Kd, n = 1
[19] = compound concentrations:100 nM and 1000 nM (sheet 'Samples')

## CN1CCc2ccc(Nc3nccc(-c4c(-c5cccc(NC(=O)c6c(F)cccc6F)c5)nc5ccccn45)n3)cc2C1.Cl [GSK1010829B]
[1]; CATDS: 3.6315985659661598E-2
  potency estimated from few doses: 1.17 µM
[2]
  potency estimated from few doses: 1.17 µM

## Cl.Cn1c(=O)c(Cc2ccc(F)cc2F)cc2cnc(NC3CCOCC3)nc21 [RO3308757-001]
[3]
  potency estimated from few doses: 0.706 µM
[4]; [19]
  potency estimated from few doses: 1.19 µM

## CC(C)c1nc(-c2ccc(F)c(NS(=O)(=O)c3c(F)cccc3F)c2)c(-c2ccnc(Nc3ccc(N4CCOCC4)nc3)n2)s1 [GSK1804250A]
[5]; [19]
  potency estimated from few doses: 0.939 µM
[6]; [19]
  potency estimated from few doses: 1.12 µM

## CC(C)c1nc(-c2cccc(NS(=O)(=O)c3c(F)cccc3F)c2)c(-c2ccnc(Nc3ccc(N4CCOCC4)nc3)n2)s1.Cl [GSK1723980B]
[5]; compound concentrations: 100 nM and 1000 nM (sheet 'Samples'), CATDS: 2.6842704761094599E-2
  potency estimated from few doses: 0.243 µM
[7]; CATDS: 1.53606700454439E-2
  potency estimated from few doses: 1.32 µM
[8]; compound concentrations: 100 nM and 1000 nM (sheet 'Samples'), CATDS: 1.8312802074437001E-2
  potency estimated from few doses: 0.662 µM

## CC(C)c1nc(-c2cccc(NS(=O)(=O)c3c(F)cccc3F)c2F)c(-c2ccnc(Nc3ccc(N4CCOCC4)nc3)n2)s1 [GSK2008607A]
[5]; compound concentrations: 100 nM and 1000 nM (sheet 'Samples'), CATDS: 1.89965490605935E-2
  potency estimated from few doses: 1.67 µM
[7]; CATDS: 1.9066828422081999E-2
  potency estimated from few doses: 1.65 µM
[6]; compound concentrations: 100 nM and 1000 nM (sheet 'Samples'), CATDS: 2.27822446193667E-2
  potency estimated from few doses: 0.926 µM
[8]; compound concentrations: 100 nM and 1000 nM (sheet 'Samples'), CATDS: 3.6955578451965801E-2
  potency estimated from few doses: 0.316 µM
[4]; compound concentrations: 100 nM and 1000 nM (sheet 'Samples'), CATDS: 2.0597012246937899E-2
  potency estimated from few doses: 1.25 µM

## COc1cc(/C=N/Nc2ncnc3[nH]ncc23)ccc1O [GW578748X]
[9]
  potency estimated from few doses: 2.04 µM

## N#Cc1cccc(Nc2nccc(-c3cnn4ncccc34)n2)c1 [GW778894X]
[10]; [19]
  potency estimated from few doses: 1.97 µM
[11]; [19]
  potency estimated from few doses: 0.00167 µM
[12]
  potency estimated from few doses: 0.113 µM

## CC(=O)N1CCN(c2ccc(Nc3nccc(-c4sc(C(C)C)nc4-c4cccc(NS(=O)(=O)c5cccc(Cl)c5)c4)n3)cn2)CC1 [GSK1660437A]
[7]; CATDS: 3.4539361157079097E-2
  potency estimated from few doses: 2.42 µM

## O=S(=O)(CCOCc1ccc(-c2ccc3ncnc(Nc4ccc(OCc5cccc(F)c5)c(Cl)c4)c3c2)o1)c1ccccc1 [GW615311X]
[13]; compound concentrations: 100 nM and 1000 nM (sheet 'Samples'), CATDS: 2.34385173398927E-2
  potency estimated from few doses: 2.05 µM

## Nc1c(C(=O)c2ccccc2)cnn1-c1ccc(F)cc1 [RO1151246-000]
[10]; [19]
  potency estimated from few doses: 2.12 µM
[8]; [19]
  potency estimated from few doses: 1.92 µM
[13]; [19]
  potency estimated from few doses: 1.66 µM
[4]; [19]
  potency estimated from few doses: 1.78 µM

## CCCN1CCC(Oc2cc(Nc3nc(Nc4cccc(F)c4C(N)=O)c4cc[nH]c4n3)c(OC)cc2Cl)CC1 [GSK1713088A]
[10]; compound concentrations: 100 nM and 1000 nM (sheet 'Samples'), CATDS: 0.18030383020801999
  potency estimated from few doses: 2 µM

## COc1cc2ncn(-c3cc(OCc4sccc4Cl)c(C(N)=O)s3)c2cc1OC [GSK448459A]
[14]
  potency estimated from few doses: 0.434 µM

## Cc1ccc(-n2nc(C(C)(C)C)cc2NC(=O)Nc2ccc(OCCN3CCOCC3)cc2)cc1 [BIRB0876BS]
[15]
  potency estimated from few doses: 2.17 µM

## Clc1ccc(-c2nn3ncccc3c2-c2ccnc(Nc3ccccc3)n2)cc1 [GW829055X]
[16]; compound concentrations: 100 nM and 1000 nM (sheet 'Samples'), CATDS: 0.15486403103885801
  potency estimated from few doses: 0.13 µM
[17]; compound concentrations: 100 nM and 1000 nM (sheet 'Samples'), CATDS: 5.2406473036639797E-2
  potency estimated from few doses: 0.681 µM
[18]; compound concentrations: 100 nM and 1000 nM (sheet 'Samples'), CATDS: 4.3121960870331599E-2
  potency estimated from few doses: 0.997 µM

## Cn1cc(C2=C(c3ccccc3[N+](=O)[O-])C(=O)NC2=O)c2ccccc21 [RO0317753-000]
[11]; compound concentrations: 100 nM and 1000 nM (sheet 'Samples'), CATDS: 0.27950775870472
  potency estimated from few doses: 0.0323 µM

## COc1ccc(COc2ccc(Cc3cnc(N)nc3N)cc2OC)cc1 [GW632580X]
[16]; [19]
  potency estimated from few doses: 1.91 µM

## COc1cc(F)c(F)c(F)c1C(=O)c1cnc(NC2CCN(S(C)(=O)=O)CC2)nc1N [RO4600703-000]
[11]; [19]
  potency estimated from few doses: 0.246 µM
[14]
  potency estimated from few doses: 0.471 µM

## Cn1cc(C2=C(c3cn(CCCCCO)c4ccccc34)C(=O)NC2=O)c2ccccc21 [RO0318053-000]
[4]; compound concentrations: 100 nM and 1000 nM (sheet 'Samples'), CATDS: 8.4372577909481605E-2
  potency estimated from few doses: 1.45 µM

## NC(=O)c1cccnc1COc1cc(-c2ccc(N3CCOCC3)nc2)cc2ncccc12 [BI01125081]
[15]
  potency estimated from few doses: 1.7 µM
[8]; [19]
  potency estimated from few doses: 1.89 µM

## COc1ccc(C2=C(c3cn(C)c4ccccc34)C(=O)NC2=O)cc1OC [RO3206363-000]
[1]; CATDS: 7.8788816860825395E-2
  potency estimated from few doses: 0.166 µM

## Cc1ccc(NC(=O)c2ccc(Cl)cc2)cc1-c1ccc(C(=O)Nc2ccncc2)cc1 [GSK1398467A]
[16]; compound concentrations: 100 nM and 1000 nM (sheet 'Samples'), CATDS: 0.228122835279086
  potency estimated from few doses: 0.956 µM

## Fc1cccc(COc2ccc(Nc3ncncc3C#Cc3ccccc3)cc2Cl)c1 [GW651576X]
[16]; compound concentrations: 100 nM and 1000 nM (sheet 'Samples'), CATDS: 5.0215020986353498E-2
  potency estimated from few doses: 1.77 µM
[17]; compound concentrations: 100 nM and 1000 nM (sheet 'Samples'), CATDS: 5.1701945188740897E-2
  potency estimated from few doses: 1.67 µM

## Fc1ccc(-c2ncn(C3CCNCC3)c2-c2ccnc(Oc3ccc4c(c3)OCO4)n2)cc1 [SB-250715]
[18]; [19]
  potency estimated from few doses: 0.834 µM

## COc1cc2ncn(-c3cc(O[C@H](C)c4ccccc4Cl)c(C(N)=O)s3)c2cc1OC [GSK237701A]
[17]; [19]
  potency estimated from few doses: 1.52 µM
[14]
  potency estimated from few doses: 0.782 µM

## COc1ccccc1-c1cc(/C=C2\C(=O)Nc3ncc(Br)cc32)cc(Br)c1O [GW442130X]
[10]; [19]
  potency estimated from few doses: 1.94 µM
